From PubChem BioAssay AID1851 (National Center for Advancing Translational Sciences (NCATS), 2009)
In all, about 16,000 compounds went through this assay and about 5,700 (36%) were called active. About 24% were inconclusive and are not listed. The list shows a part of the results. A number with no mark means an inactive call. Calls follow the shape of the dose curve; as a rule, active = well fitted curve in the direction sought with a large enough effect; inconclusive = small, poorly fitted or top-dose-only effect, or effect the other way; inactive = no such curve, though single readings can be large or run the other way.

molecular target: Cytochrome P450 1A2 (Homo sapiens) (UniProt P05177); assay: Cytochrome panel assay with activity outcomes; conditions: recombinant CYP, pro-luciferin dealkylation, luminescence, p450-cyp1a2; series mostly up to 57.1 µM; activity, negative = inhibition: at the top concentration
Sequence (P05177 whole entry, looked up): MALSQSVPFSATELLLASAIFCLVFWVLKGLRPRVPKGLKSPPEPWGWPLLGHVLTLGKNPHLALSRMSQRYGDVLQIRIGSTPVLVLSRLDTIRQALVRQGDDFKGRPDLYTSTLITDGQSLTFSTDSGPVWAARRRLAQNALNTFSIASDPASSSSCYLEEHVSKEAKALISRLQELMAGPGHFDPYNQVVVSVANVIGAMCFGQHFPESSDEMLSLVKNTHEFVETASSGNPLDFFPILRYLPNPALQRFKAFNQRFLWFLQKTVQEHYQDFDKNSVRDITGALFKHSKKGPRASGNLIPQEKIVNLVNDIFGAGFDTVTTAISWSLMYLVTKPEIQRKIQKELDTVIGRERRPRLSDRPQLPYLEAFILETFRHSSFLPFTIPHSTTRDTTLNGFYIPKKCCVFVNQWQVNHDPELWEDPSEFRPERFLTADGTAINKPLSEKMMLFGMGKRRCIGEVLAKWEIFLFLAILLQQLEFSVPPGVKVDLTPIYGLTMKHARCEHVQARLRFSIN
% is scaled to controls: 0 for no effect and ±100 for the full control effect.

SMILES | activity, negative = inhibition | AC50
CO[C@H]1COC(=O)[C@H]2CCCN2C(=O)[C@@H](C)COC(=O)C/C=C\[C@@H]1C | -1.05% [at 11.4 µM] | –
COc1ncc2ncc(=O)n(Cc3cccs3)c2n1 | – | 10 µM (active)
COCCn1c(=O)c(-c2ccc(OC)cc2)nc2cnc(N3CCNCC3)nc21 | – | 6.31 µM (active)
CC(=O)O[C@]12CC[N@+]3(C)CCCC[C@@H]3[C-]1Nc1ccccc12 | -11% [at 11.4 µM] | –
COC(=O)[C@@]1(Cc2ccc(F)cc2)[C@H]2c3cc(C(=O)N4CCCC4)n(Cc4ccc(Cl)c(C(F)(F)F)c4)c3C[C@H]2CN1C(=O)c1ccccc1 | -8.64% | –
Cc1ccc(NC2=NC(c3ccccc3)n3c(nc(C)cc3=O)N2)c(C)c1 (stereo unspecified) | -4.75% | –
O=C(O)[C@@H](O)[C@@H](O)[C@@H](O)[C@@H](O)C(=O)O (tested in a mixture with another compound) | -1.46% [at 25.6 µM] | –
COc1ccccc1CCn1c(=O)c(-c2cc(F)cc(F)c2)nc2cncnc21 | – | 1.58 µM (active)
CC(=O)Nc1nnc(SCc2ccc(F)cc2)s1 | – | 10 µM (active)
CC(C)(C)C1CCc2c(C(=O)N/N=C/c3cccs3)csc2C1 (stereo unspecified) | -23.6% | –
CCOC(=O)c1c(NC(=O)Cn2cc([N+](=O)[O-])cn2)sc2c1CCC2 | – | 2.82 µM (active)
O=c1c2ccccc2nc(-c2ccc(Br)cc2)n1Cc1ccccc1 | – | 10 µM (active)
Cc1ccnc(NS(=O)(=O)c2ccc(N=[N+]=[N-])cc2)n1 | -6.01% [at 11.4 µM] | –
CC(C)n1c(=O)c2c(O)cc(=O)oc2c2ccccc21 | – | 5.01 µM (active)
Cc1cc(NCCO)c2ccccc2n1 | -24.6% | –
O=C1[C@H]2O[C@@H]2[C@@H](O)[C@H]2[C@H]1CCn1c(=O)n(Cc3cc4c(cc3Cl)OCO4)c(=O)n12 | -4.53% [at 11.4 µM] | –
c1ccc(CNc2ncncc2-c2cccnc2)cc1 | – | 2.51 µM (active)
Cc1ccc(NC(=O)C2CCN(S(=O)(=O)c3c(C)n[nH]c3C)CC2)nc1 | -28.3% | –
O=C(Nc1cc(C(F)(F)F)ccc1N1CCCCC1)c1ccc(Br)o1 | – | 0.282 µM (active)
COc1cccc(C(=O)Nc2cc(C(F)(F)F)ccc2Cl)c1 | – | 2.51 µM (active)
CCc1cc2c(nc1CC)CCN(CC/C(C)=N/O[C@@H](C)c1cn([C@@H]3COC[C@@H]3O)nn1)C2 | -1.13% [at 11.4 µM] | –
CC(C)/C(=N/[N+](C)(C)C)c1ccccc1 | -16.2% [at 2.29 µM] | –
CN1CCC(=NNC(=O)CSCc2ccccc2)CC1 | – | 14.1 µM (active)
O=C(NC1CCCC1)C(c1ccc(F)cc1)N(Cc1ccc(F)cc1)C(=O)c1ccn[nH]1 (stereo unspecified) | -5.3% | –
C/C(CCN1CCCCc2nc(C)c(C)cc21)=N\OC[C@@H](C)[C@H](OCc1ccccc1)C(C)C | -4.06% [at 11.4 µM] | –
CC(C)n1nnnc1SCC(=O)c1ccc2c(c1)OCCO2 | – | 5.01 µM (active)

SMILES | activity, negative = inhibition | AC50
CCOC(=O)c1c(-c2ccc(C)o2)csc1NC(=S)NC(=O)N(C)C | – | 1.58 µM (active)
CCOC(=O)CSc1nc2c(cnn2-c2ccc(C)cc2)c(=O)[nH]1 | – | 0.562 µM (active)
COc1ccc(/C=C/c2ccncc2)cc1 | – | 1.26 µM (active)
COc1ccc(NC(=O)N2CCCC3(CCN(S(C)(=O)=O)CC3)C2)cc1 | -8.77% | –
CCc1nnc(NC(=O)C2CCN(C(=O)NC3CCCCC3)CC2)s1 | -6.52% | –
CCOC(=O)N1CCN(C(=O)CN(C)S(=O)(=O)c2ccc3c(c2)C(C)(C)C(=O)N3C)CC1 | -10.3% | –
O=C(O)c1c2c(c(O)c3c1CN(C1CCCCC1)CO3)OCN(C1CCCCC1)C2 | 3.18% [at 11.4 µM] | –
CCOC(=O)C1=NOC(CNC(=O)C2=NOC(CNC(=O)c3c(-c4ccccc4Cl)noc3C)C2)C1 (stereo unspecified) | 2.92% | –
CCOC(=O)c1cc(C#N)c(Oc2ccccc2OC)nc1-c1ccccc1 | – | 0.708 µM (active)
CN(C)c1ccc(-c2cncnc2NCCc2cnc[nH]2)cc1 | – | 1.26 µM (active)
Cc1ccc(C(c2nnnn2C2CCCC2)N2CCN3CCCC3C2)cc1 (stereo unspecified) | 1.2% | –
CCOC(=O)CCN1C(=O)[C@H]2[C@H]3[C@H](O)[C@H](O)C/C(=N/OCc4ccccc4)[C@H]3CC[C@@H]2C1=O | -13.8% [at 11.4 µM] | –
O=C(COC(=O)COc1ccccc1)Nc1ccc(OC(F)(F)F)cc1 | – | 20 µM (active)
CCOC(=O)N/N=C/c1ccc(F)cc1 | – | 11.2 µM (active)
c1c[nH]c(CN2CCN(Cc3ncc[nH]3)CC2)n1 | 0.981% [at 11.4 µM] | –
CS(=O)(=O)N1CCN(c2ccccc2NC(=O)c2ccc(Br)o2)CC1 | – | 14.1 µM (active)
O=C(ON=C1CCN(S(=O)(=O)c2ccccc2)CC1)c1ccccc1 | -2.38% | –
CCN1C(=O)C2(SC(NC(C)=O)=NN2C(C)=O)c2cc(C)ccc21 (stereo unspecified) | -7.91% | –
Cc1noc(C)c1-c1nccc(NC2CC2)n1 | – | 0.1 µM (active)
COc1ccccc1CNc1ncncc1-c1cccnc1 | – | 0.794 µM (active)
Cc1ccc(NC(=O)CCC(=O)NNS(=O)(=O)c2ccccc2)c(C)c1 | -29.8% | –
CC(=O)N1CC(=O)N(OCc2ccccc2)C1c1ccc(Cl)cc1Cl (stereo unspecified) | 2.24% | –
C[C@H]1CC[C@H]2C(=O)N[C@H](Cc3ccccc3)C(=O)N2[C@@H]1c1ccccc1 | -2.57% [at 11.4 µM] | –
O=C1CCCC=C1[C@@H](O)COCc1ccccc1 | -6.11% [at 11.4 µM] | –
O=C(O)CSCNC(=O)CC12CC3CC(CC(C3)C1)C2 | -1.39% | –
CN(Cc1ccco1)c1ccnc(-c2ccoc2)n1 | – | 12.6 µM (active)

SMILES | activity, negative = inhibition | AC50
O=C1CC(N2CCN(CCc3ccccn3)CC2)C(=O)N1c1ccc(Cl)cc1 (stereo unspecified) | -11.7% | –
Cc1cnc(CNc2ccnc(-c3cccc(C#N)c3)n2)cn1 | – | 1.26 µM (active)
O=C(O/N=C\c1ccc(N2CCCCC2)c([N+](=O)[O-])c1)c1c(F)cccc1F | – | 0.708 µM (active)
N/C(=N\O)c1cn([C@@H]2O[C@@H](CO)[C@H](O)[C@@H]2O)c2ncnc(NO)c12 | -18.7% [at 2.29 µM] | –
CCCNC(=O)OC[C@@H]1O[C@H](CCO/N=C(\C)CCC(=O)OC[C@@H]2O[C@H](c3ccccc3)C=C[C@@H]2Oc2ccc(OC)cc2)C=C[C@@H]1Oc1ccc(OC)cc1 | -2.5% [at 11.4 µM] | –
CO[C@@H]1COC(=O)[C@H](C)NC(=O)[C@@H](C)COC(=O)CCC[C@H]1C | -10.3% [at 11.4 µM] | –
Nc1ccc2c3c(cccc13)C(=O)NC2=O | – | 1 µM (active)
CC(C)C(NC(=O)C1CCCCC1)C(=O)NCc1ccccn1 (stereo unspecified) | -3.6% | –
COc1cccc(NC(=O)CSc2nc3c(c(-c4ccco4)c2C#N)CCCC3)c1 | -1.32% | –
CC1=C(C(=O)O)N2C(=O)C(NC(=O)c3ccn(C)n3)C2SC1 (stereo unspecified) | 18.7% | –
O=c1[nH][nH]c(C(F)(F)F)c1C=Nc1ccccc1 | – | 4.47 µM (active)
O=S(=O)(c1ccccc1)N1CCC2(CCN(C(c3ccccc3)c3ccccc3)CC2)CC1 | -19.9% | –
CCC(=O)Nc1ccccc1C(=O)OCC(=O)c1ccccc1 | – | 5.62 µM (active)
Nc1nc(Cl)nc2c1ncn2[C@@H]1O[C@@H](CO)[C@@H](O)[C@H]1O | -12.9% | –
O=C1CCCc2ccccc2N1Cc1cccc(Cl)c1 | – | 12.6 µM (active)
COc1ccccc1CNCCCCCCNCCCCCCCCNCCCCCCNCc1ccccc1OC | 0.168% | –
CN(C)/C(CN1CCN(C=O)CC1)=C1\N=C(c2ccccc2)OC1=O | – | 14.1 µM (active)
Cc1ccccc1-c1nc(Nc2ccncc2)c2ccccc2n1 | – | 0.794 µM (active)
O[C@H](C[C@@H]1CCCCN1)c1ccc2c(c1)oc1ccccc12 | -10.4% [at 2.29 µM] | –
Nc1nonc1-c1nc2ccccc2n1Cc1ccc(F)cc1Cl | – | 0.2 µM (active)
C[C@H](NC(=O)Cn1cncn1)c1ccccc1 | -3.83% | –
CCC(C)NC(=O)CCS(=O)(=O)c1ccc(Br)s1 (stereo unspecified) | -4.87% | –
NC(=O)C1(NC(=O)[C@@H]2CC3(CC(c4cccc(NC(=O)c5cc([N+](=O)[O-])cc([N+](=O)[O-])c5)c4)=NO3)CN2C(=O)c2ccccc2)CC1 (stereo partly specified) | -6.89% | –
O=C(NCc1ccccc1)c1cccc(COc2cccc(Cl)c2)c1 | – | 17.8 µM (active)
CC1CCC(C(=O)NC(C(=O)N2CCC(N3CCCCC3)CC2)C(C)C)CC1 (stereo unspecified) | -23.1% | –
COc1cccc([C@H](O)Cn2cc(-c3ccc(CON=C(C)C)cc3)nn2)c1 | -9.27% [at 11.4 µM] | –

SMILES | activity, negative = inhibition | AC50
COc1ccc(C2C(=O)N(CCc3ccccc3)CC(=O)N2C2CCCC2)cc1 (stereo unspecified) | -22.8% | –
O=C(Nc1cccc2nsnc12)c1ccc(-c2cccc(Cl)c2)o1 | – | 2 µM (active)
CN(C)c1ccccc1CN1CCCN(Cc2ccccc2N(C)C)C1c1ccncc1 | 3.06% [at 11.4 µM] | –
O=C(CSC1=NCCS1)N1CCN(c2ccc(Cl)cc2)CC1 | – | 14.1 µM (active)
CNc1nc(C)cc(C)c1S(=O)(=O)c1ccc(C)cc1 | – | inactive
Cc1cc(C2(c3cc(C)c(O)c(C(=O)O)c3)OS(=O)(=O)c3ccccc32)cc(C(=O)O)c1O | -9.3% [at 11.4 µM] | –
CC[N+](CC)(CC)CC(=O)Nc1c(C)cccc1C | 1.71% | –
C[N+](C)(N)Cc1csc(-c2ccc(Cl)cc2)n1 | -4.22% [at 2.29 µM] | –
O=C(CSc1nnc(-c2ccccn2)n1Cc1ccco1)Nc1ccc2c(c1)OCO2 | – | inactive
CCO/C([O-])=N/c1c[n+](N2CCOCC2)no1 | -15.8% [at 25.6 µM] | –
O=C(O)Cc1cccnc1 | -13.8% [at 11.4 µM] | –
CCOC(=O)CSc1nc(-c2ccccc2)nc2ccccc12 | – | 0.501 µM (active)
CC(C)NC(=O)N1CC2(CCN(C(=O)c3ccncc3)CC2)C1 | -3.34% | –
CC(C)C[C@H]1C(=O)N2CCC[C@@H]2[C@]2(O)O[C@](NC(=O)[C@@H]3C=C4c5cccc6[nH]c(Br)c(c56)C[C@H]4N(C)C3)(C(C)C)C(=O)N12 | -8.76% | –
COC(=O)c1ccccc1N/C=C1\CCc2c(c(C)nn2-c2ccccn2)C1=O | – | 6.31 µM (active)
Cc1cnc(CNc2ccnc(-c3c(C)noc3C)n2)cn1 | – | 12.6 µM (active)
COc1cc(/C=C(\C#N)c2nc3c(s2)CC(C)CC3)ccc1O (stereo unspecified) | – | 1.12 µM (active)
CCOC(=O)N1CCN(C(=O)c2oc3ccc(S(=O)(=O)N4CCCCC4)cc3c2C)CC1 | – | inactive
CCCCn1nc2cc(C(=O)NCc3ccc(C(F)(F)F)cc3C(F)(F)F)ccc2c1OCC | -4.35% | –
CC(C)CNc1nc(N)[nH]c(=O)c1NC=O | -20.7% [at 11.4 µM] | –
CCCn1nc2cc(C(=O)NCCc3ccc(C)cc3)ccc2c1OCC | -23.8% | –
C#CCSc1nnc(-c2sc(-c3ccccc3)nc2C)n1C | – | 4.47 µM (active)
O=C1NC(O)=NC1(c1ccccc1)c1ccccc1 | -12.9% | –
